ELG1 repair inh: inhibitors of ELG1-dependent DNA repair in HEK293T cells; AID 504467; 2.3% of 330,000 active; HEK293T ELG1-luciferase reporter, luminescence, 16 h; DNA damage induced by 5-fluorouridine; Potency, µM (highest dose often 46.1 µM), for inactives: at the top dose activity change, negative = inhibition, most hits filed as inhibitors; further: on the % scale 0 is the no-effect control and ±100 the full control effect; nearly all actives have a fitted effect of over 55% in size
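Overnight (16 hr) co-exposure of 2,000 cells/well to 5-fluorouridine and compound at 37 °C preceded detection. Luciferase was quantified via ONE-Glo luminescence; loss of signal denotes inhibition.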
SMN2 splice up: enhancers of SMN2 splice variant expression; HEK293 SMN2-luciferase splicing reporter, luminescence, 30-36 h; Potency, µM (titrated, usually from 46.1 µM), for inactives: at the top dose activity change, positive = activation, hits mostly activators; 2.8% of 210,000 active; AID 1458; further: % of control where 0% means no effect; nearly all actives have a fitted effect of over 55% in size
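qHTS luciferase splicing reporter: luminescence rises when SMN2 exon 7 is included in transfected HEK293 cells. Compound exposure lasted 30-36 h at 37C, with 4.5 mM final sodium butyrate as control, followed by a ONE-Glo read.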
Rab9 prom act: activates the Rab9 promoter. Huh7 Rab9 promoter-luciferase reporter, luminescence, 24 h. Potency, µM (titrated, usually from 9.22 µM), for inactives: top-dose activation, negative = inhibition, actives largely listed as activators. 2.8% of 320,000 active. AID 485297; further: % of control where 0% means no effect; nearly all actives have a fitted effect of over 60% in size
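Stable Rab9-luc Huh7, 1500 cells/well, 2 h settle; cmpd in DMSO, 24 h, 37 °C/5% CO2; luciferase reagent 10 min RT; luminescence.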
NPC1 promoter act: activates the NPC1 promoter. Huh7 NPC1 promoter luciferase reporter, 24 h. 2.4% of 320,000 active. AID 485313. Potency, µM (top dose mostly 9.22 µM), for inactives: at the top dose activation, actives largely listed as activators; further: % of control where 0% means no effect; nearly all actives have a fitted effect of over 60% in size
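Luminescence from an NPC1 promoter-driven luciferase reporter in stably transfected Huh7 cells was measured after 24 h compound treatment at 37 °C, followed by 10 min ambient incubation with luciferase detection reagent.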
ELG1 genotoxic: induces genotoxicity in HEK293T cells with luciferase-tagged ELG1 | HEK293T ELG1-luciferase reporter, luminescence, 16 h | Potency, µM (series often up to 46 µM), without a hit: top-dose activity change, positive = activation, actives largely listed as activators | 1.3% of 330,000 active | AID 504466; further: % of control where 0% means no effect; nearly all actives have a fitted effect of over 60% in size
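ELG1-luciferase HEK293T cells, 2,000/well; compound pinned in; 16 hr, 37 °C, 5% CO2; ONE-Glo, 30 min RT; luminescence on CCD imager.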
FLuc counter: firefly luciferase modulation, counter-screen for miR-21 project; P08659; purified FLuc, Km substrates, luminescence inhibition; Potency, µM (highest dose often 57.5 µM), for inactives: at the top dose activity change, negative = inhibition, usual class: inhibitors; 6.9% of 360,000 active;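 further: plate controls were vehicle for no effect and reference inhibitor for full effect; nearly all actives have a fitted effect of over 55% in size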
Target sequence (P08659 whole entry, looked up): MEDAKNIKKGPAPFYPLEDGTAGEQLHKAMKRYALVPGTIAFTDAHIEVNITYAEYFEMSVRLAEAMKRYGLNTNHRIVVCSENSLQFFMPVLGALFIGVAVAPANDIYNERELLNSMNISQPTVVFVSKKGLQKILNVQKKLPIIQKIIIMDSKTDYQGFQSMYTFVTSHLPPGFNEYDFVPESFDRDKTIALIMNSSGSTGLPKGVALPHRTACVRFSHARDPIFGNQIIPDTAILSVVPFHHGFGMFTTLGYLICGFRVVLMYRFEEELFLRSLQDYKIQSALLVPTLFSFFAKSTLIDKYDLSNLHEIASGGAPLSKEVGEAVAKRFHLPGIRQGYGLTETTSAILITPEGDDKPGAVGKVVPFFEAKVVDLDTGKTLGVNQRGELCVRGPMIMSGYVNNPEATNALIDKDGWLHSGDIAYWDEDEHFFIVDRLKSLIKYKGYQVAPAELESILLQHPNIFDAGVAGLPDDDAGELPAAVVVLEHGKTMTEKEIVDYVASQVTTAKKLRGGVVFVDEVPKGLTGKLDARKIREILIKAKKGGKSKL
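Purified P. pyralis luciferase, 10 nM final, with Km-level 10 uM D-luciferin and 10 uM ATP in 50 mM Tris acetate pH 7.5, 10 mM Mg acetate, 0.01% Tween-20, 0.05% BSA; 6-point qHTS titration about 60 µM downward; luminescence read.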
Starred values were filed as active, the others as inactive; u = inconclusive; x = no result shown; [ ] = dose if it differs, or a comment. The list is not random: actives were taken first. Their share in the collection is about 9.2%. The call rests on the fitted dose curve; in most records, active means well fitted curve in the direction sought with a large enough effect; inconclusive means small, poorly fitted or top-dose-only effect, or another doubt; inactive means no such curve, though single readings can be large; an effect the other way counts as inactive or inconclusive. Potency means the concentration at half of the fitted maximal effect.

SMILES	ELG1 repair inh	SMN2 splice up	Rab9 prom act	NPC1 promoter act	ELG1 genotoxic	FLuc counter
COc1cc(NC(=O)c2cc([N+](=O)[O-])ccc2NC(=O)CNCc2ccccn2)cc(OC)c1	6.5µM*	x	-3%	-3%	-9%	-1%
CCOc1ccc2nc(NC(=O)c3ccccc3)sc2c1	x	1.3µM*	x	x	x	0.54µM*
CC(C)(C)C(=O)NC1=NN(c2c(Cl)cc(Cl)cc2Cl)C(=O)C1	6%	x	-3%	-11%	-3%	3%
O=C(NCc1cccc(Cl)c1)N1CCN(S(=O)(=O)c2ccccc2F)CC1	-11%	x	-2%	9%	-4%	0%
Cc1ccc(-c2csc3nc(-c4ccncc4)[nH]c(=O)c23)cc1	16%	x	-25%	-17%	1%	-16%
Cc1nnc(NC(=O)C(C)Sc2nnc(-c3ccco3)n2C(C)C)s1 (stereo not given)	4%	x	-9%	0%	-3%	-1%
CCOc1ccc(N2C(=O)c3ccccc3C2O)cc1 (stereo not given)	u	13µM*	u	3.2µM*	9.2µM*	12µM*
CC(C)NC(=O)N(C)C[C@H]1Oc2ccc(NC(=O)c3ccncc3)cc2C(=O)N([C@H](C)CO)C[C@@H]1C	u	x	x	x	3%	x
COc1ccc(/C=C/C(=O)c2c(C)cc(C)[nH]c2=O)c2ccccc12	u	x	-9%	-9%	-3%	2%
CCCN(CCC)C(=O)c1cc(-c2ccc3c(c2)OCO3)nc2ccccc12	18µM*	-17%	-1%	-2%	-15%	u
COc1ccccc1CCc1nnc(CCC(=O)N(C)Cc2ccncc2C)o1	-1%	x	2%	-1%	-1%	2%
Cc1ccc(-c2cc(C(=O)Nc3ccc(S(=O)(=O)N4CC(C)OC(C)C4)cc3)[nH]n2)c(O)c1 (stereo not given)	-1%	x	-8%	-10%	-6%	4%
COc1cc(OC)cc(C(=O)N[C@H](C(=O)NCc2ccccc2)C(C)C)c1	7%	x	-9%	-6%	0%	-1%
CCCCC(=O)OCc1nc2ccccc2s1	u	10%	15%	-1%	9%	21µM*
Cc1ccc(S(=O)(=O)c2c(O)cc(C)c(NS(=O)(=O)c3ccc(Br)cc3)c2C)cc1	x	-38%	x	x	x	u
Cc1c(C(=O)NCC2CCCO2)oc2ccc(Br)cc12 (stereo not given)	u	x	u	30%	23µM*	u
CCOC(=O)c1cccc(NC(=O)c2cccnc2)c1	11%	-8%	0%	10%	-4%	-5%
O=C(c1ccc([N+](=O)[O-])o1)N1CCOCC1	-13%	-7%	0%	-2%	2%	4%
CC1(C(=O)OCC(=O)NNC(=O)COc2ccc(Cl)cc2)CC1(Cl)Cl (stereo not given)	1%	x	-4%	-1%	-1%	-1%
CCC(C)c1ccc(NC(=O)c2[nH]c(C)c(C(C)=O)c2C)cc1 (stereo not given)	u	x	15%	25%	7%	19µM*
CCC(C)C(=O)Nc1nccs1 (stereo not given)	u	x	3%	9%	11%	u
CC(C)OC(=O)Nc1ccc2c(c1)N(C(=O)N1CCN(C)CC1)c1ccccc1CC2	u	x	u	u	u	6µM*
CN(C)c1ccc(NC(=O)c2ccc3nsnc3c2)cc1	u	22µM*	3.2µM*	u	2.6µM*	5.4µM*
CCOC(=O)C(Cc1c[nH]c2ccccc12)NC(=O)COc1ccc(CC)cc1 (stereo not given)	x	-11%	x	x	x	-21%
O=C(CSc1nnc(-c2ccc3c(c2)OCO3)o1)Oc1ccccc1	x	x	x	x	x	-3%
SMILES	ELG1 repair inh	SMN2 splice up	Rab9 prom act	NPC1 promoter act	ELG1 genotoxic	FLuc counter
Cc1ncoc1C(=O)Nc1ncc([N+](=O)[O-])s1	u	4.5µM*	0.32µM*	0.71µM*	u	6.7µM*
Cc1cc(N/N=C/c2cccc(Cl)c2)nc(-n2nc(C)cc2C)n1	16µM*	x	-1%	1%	-11%	-19%
Cc1onc(-c2ccccc2)c1C(=O)NC(=S)NNC(=O)c1ccco1	23µM*	x	-2%	3%	2%	2%
CCc1ccc(C(=O)Cc2cc3cccc(OC)c3oc2=O)cc1	0%	x	u	u	13%	15µM*
Cc1ccc(Cl)c2c1=NC(=O)C=2c1[nH]c(=S)[nH]c1O	-5%	29%	-1%	1%	-9%	19µM*
CN(C)c1ccc(N=Cc2ccco2)cc1	u	-25%	9%	12%	u	4.8µM*
O=C(Nc1ccccc1NC(=O)c1ccc(F)cc1)c1ccc(F)cc1	-8%	x	-3%	-4%	-2%	-1%
c1ccc(-c2nc(-c3cccnc3)n[nH]2)cc1	u	u	28%	16%	9%	u
COC(=O)c1cc2sc(Cl)cc2n1Cc1cc(C)ccc1C	x	-3%	x	x	x	6%
COC(=O)c1sccc1NC(=O)Nc1ccc(OC)c(OC)c1	-45%	x	-1%	-1%	-3%	u
CC(=O)c1cccc(NC(=O)CSc2nc(C3CC3)nc3ccccc23)c1	-15%	x	0%	-4%	-19%	-3%

Source: PubChem BioAssay (National Center for Advancing Translational Sciences (NCATS))
